Where “and” joins values, the source holds several entries; their conditions need not be identical. Identical values can stand only once. Inconclusive results are not listed. Calls of active or inactive are those of the source. Unless noted, the call rests on the fitted dose curve; in most records, active means well fitted cell-killing curve with a large enough effect; inconclusive means small, poorly fitted or top-dose-only effect; inactive means flat fitted curve, though single readings scatter.
Columns and labels:
[1] = qHTS Assay for Lipid Storage Modulators (AID 1519; calls by dose curve; on activity change, negative = inhibition: on the % scale 0 is the no-effect control and ±100 the full control effect); details: Drosophila S3 cells, BODIPY lipid droplet/cell ratio, laser cytometry, cells loaded with oleic acid
Outline: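 Cells seeded at 5,000 per well were treated with compounds over a concentration series and loaded with oleic acid (400 uM, as added). Lipid droplet fluorescence (488 nm excitation, 500-530 nm channel) was read by laser-scanning cytometry and normalized to 20 uM Triacsin C.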

[2] = Cell Viability - LYMP2-024 (AID 988); details: LYMP2-024 lymphoblastoid cell viability; series mostly up to 92.2 µM;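 further: plate controls were DMSO only for no effect and 92 µM tetraoctylammonium bromide for full effect; nearly all actives have a fitted effect of over 60% in size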
Outline: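 qHTS cytotoxicity, human lymphoblastoid line, complete medium; 24 h cpd treatment, 37 C; CellTiter-Glo ATP luminescence readout; tetraoctylammonium bromide positive control; AC50 via Hill fit.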

[3] = Cell Viability - LYMP2-026 (AID 989); details: LYMP2-026 lymphoblastoid cell viability, qHTS; series mostly up to 92.2 µM;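 further: cells exposed to compound for 24 h at 37 °C; on the % scale 0 is the no-effect control and ±100 the full control effect; nearly all actives have a fitted effect of over 50% in size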
Outline: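 Cells are seeded at 2500 per well and held 5 hr at 37 C. Compounds are added in concentration series for 24 hr, then CellTiter-Glo reagent is applied and luminescence read.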

[4] = Cell Viability - LYMP1-002 - Assay at 24 hr (AID 993); details: LYMP1-002 lymphoblastoid cells viability; series mostly up to 92.2 µM; further: on the % scale 0 is the no-effect control and ±100 the full control effect
Outline: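 Acute toxicity is measured as concentration-dependent loss of cellular ATP in a human lymphoblastoid line (Coriell LYMP1-002) after 24 h treatment in complete medium. ATP is quantified by luciferase luminescence and AC50 derived by Hill modelling.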

[5] = Cell Viability - LYMP1-002 - Assay at 40 hr (AID 994); details: LYMP1-002 lymphoblastoid cell viability; series mostly up to 92.2 µM;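 further: 0% = DMSO only and full inhibition = 92 µM tetraoctylammonium bromide; nearly all actives have a fitted effect of over 60% in size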
Outline: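 Cells are plated at 2500 per well and rested 5 hr at 37 C. Compounds are added and incubated 40 hr at 37 C. CellTiter-Glo reagent is added for 30 min at room temperature before luminescence is read.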

[6] = measured here: cell count channel max response
[7] = measured here: lipid channel max response

Row | SMILES | activity change, negative = inhibition ([1]; at 25.7 µM (top of the series)) | activity change, negative = inhibition ([1]; at 57.5 µM (top of the series)) | max response [1, 6] | max response [1, 7] | outcome [2] | outcome [3] | outcome [4] | outcome [5]
1 | O=C(O)c1ccccc1C(=O)Nc1ccc(S(=O)(=O)Nc2nccs2)cc1 | -0.565% (inactive) | 12.9% (inactive) | -5.87% and 21% | -9.76% and 42% |  |  |  | 
2 | O=C(O)CCCCC1CCSS1 (stereo not given) |  | 3.99% (inactive) | 11.5% | 16.4% | inactive | inactive | inactive | inactive
3 | Cc1cc(O)cc(C)c1Cl |  | 11.1% (inactive) | -12.4% | 1.81% |  |  |  | 
4 | C=CCNC(N)=S |  |  |  |  | inactive | inactive | inactive | inactive
5 | CCCC(O)C(CC)CO (stereo not given) |  |  |  |  | inactive | inactive | inactive | inactive
6 | NC(N)=NCCN1CCCCCCC1 | -2.42% (inactive) | 6.2% (inactive) | 3.46% and 15.5% | 0.449% and 29.6% |  |  |  | 
7 | CC(=O)Nc1cccc(O)c1 |  | 14.9% (inactive) | 10% | 23.8% | inactive | inactive | inactive | inactive
8 | Nc1ccc(S(=O)(=O)c2ccc(N)cc2)cc1 | -0.694% (inactive) |  | 4.2% | 4.3% | inactive | inactive | inactive | inactive
9 | CC1CC(OC(=O)c2ccccc2O)CC(C)(C)C1 (stereo not given) |  | 7.41% (inactive) | 1.44% | 9.79% | inactive | inactive | inactive | inactive
10 | Cc1c(NC(C)C)c(=O)n(-c2ccccc2)n1C | 1.53% (inactive) | 9.46% (inactive) | 12.2% and 13.2% | 14.1% and 25.6% |  |  |  | 
11 | COc1ccc(O)cc1 |  |  |  |  | inactive | inactive | inactive | inactive
12 | NC(N)=NS(=O)(=O)c1ccc(N)cc1 | -0.993% (inactive) | 6.41% (inactive) | 1.84% and 2.06% | -0.509% and 12.7% |  |  |  | 
13 | Cn1c([N+](=O)[O-])cnc1COC(N)=O | 1.17% (inactive) | 7.17% (inactive) | -1.45% and 4.32% | -3% and 14.5% |  |  |  | 
14 | Cc1cc(=O)[nH]c(=S)[nH]1 |  |  |  |  | inactive | inactive | inactive | inactive
15 | O=C1c2cccc(O)c2C(=O)c2c(O)cccc21 |  | -5.01% (inactive) | 2.23% | -1.3% | inactive | inactive | inactive | inactive
16 | NCc1ccc(S(N)(=O)=O)cc1 | -2.86% (inactive) | 9.84% (inactive) | -7.52% and 18.9% | -8.55% and 31.3% |  |  |  | 
17 | Cc1c(NC(=O)c2cccnc2)c(=O)n(-c2ccccc2)n1C | -1.84% (inactive) | 5.04% (inactive) | 3.68% and 18.2% | 4.21% and 26.8% |  |  |  | 
18 | COc1ccc2cc(CCC(C)=O)ccc2c1 | 1.09% (inactive) |  | -11.1% | -11.1% |  |  |  | 

Source: PubChem BioAssay (NCATS)
